# Measurements: PubChem BioAssay AID485364 (National Center for Advancing Translational Sciences (NCATS), 2010)
# The whole screen tested about 360,000 compounds, of which about 11,000 (3.1%) were called active. Entries that show only a call come without a potency. Another 4% or so got no clear call; they are omitted. The call rests on the fitted dose curve; in most records, active means well fitted inhibition curve with a large enough effect; inconclusive means small, poorly fitted or top-dose-only effect; inactive means no such curve, though single readings can be large or run the other way. For the sample, actives were picked, then their nearest neighbours and some compounds at random.
# Target: Schistosoma mansoni thioredoxin glutathione reductase (TGR) (UniProt Q962Y6)
# Assay: qHTS Assay for the Inhibitors of Schistosoma Mansoni Peroxiredoxins; further: nearly all actives have a fitted effect of over 60% in size
# Details: purified TGR, DTNB reduction, TNB absorbance 405 nm; series mostly up to 114 µM
# Text: Schistosomiasis is a major neglected tropical disease that currently affects over 200 million. It is caused by different species of flatworms, such as Schistosoma mansoni. Over the last century, drugs to treat the disease have evolved from potassium antimonyl tartrate, artemisinin, oxamniquine, to praziquantel, with praziquantel remaining the universally-used single drug of choice over the past three decades. However, transmission rates have changed little with praziquantel, and there is evidence for the development of drug resistant parasites. Because there is currently no suitable alternative therapy available, there is an urgent need to identify new targets and drugs for schistosomiasis treatment. Thioredoxin glutathione reductase (TGR), one uniquely positioned S. mansoni enzyme, has been identified as a major component of the worms' distinct and compressed antioxidant "firewall". TGR is a multifunctional enzyme that catalyzes the interconversion between reduced and oxidized forms of both glutathione (GSH) and thioredoxins, thus making it an attractive new antiparasitic target. Recently, a quantitative high-throughput screen of the NIH Molecular Libraries Small Molecule Repository (MLSMR, ~71K at the time of the screen in 2007) was performed using an assay that targeted both TGR and peroxiredoxin2 (Prx2, an H2O2-reducing enzymatic component of the S. mansoni redox "firewall") by following the decrease of NADPH fluorescence. […] Additional mechanistic link between exogenous NO donation and parasitic injury for the oxadiazole-2-oxide class of compounds was also expanded and better defined. Although the screen addressed both TGR and Prx2, the assay required post-screen target deconvolution for further characterization of the actives. In addition, the fluorescence assay was also subject to fluorescence interference from compound library members. We have developed a 1536-well-based kinetic HTS assay to address TGR alone. The assay followed the reduction of 5, 5'-dithiobis (2-nitrobenzoic acid) (DTNB) (Ellman's reagent) by NADPH and measured the increase in absorbance at 412 nm of the reaction product, TNB. […] This assay format can be used to screen the current MLSMR collection (with >300K compounds available) to find novel TGR inhibitors. Furoxan is a good choice to serve as a positive control in the primary HTS assay.
# Three microliters of reagents (100 uM NADPH and 20 nM TGR or 100 uM NADPH as no-enzyme control) were dispensed into 1,536-well black clear-bottomed plates. Compounds (23 nL) were transferred via Kalypsys pin tool equipped with 1536-pin array (10 nL slotted pins, V&P Scientific, San Diego, CA). The plates were then be incubated for 15 min at room temperature, and 1 uL aliquot of 500 uM NADPH were added, immediately followed by a 1 uL aliquot of 15 mM DTNB to start the reaction. The plate was transferred to a ViewLux high-throughput CCD imager (Perkin-Elmer, Wellesley, MA) where kinetic measurements of the TNB absorbance were acquired using a 405 excitation filter. Throughout the screen, reagent bottles and all liquid lines were made light-tight to minimize reagent degradation. All screening operations were performed on a fully integrated robotic system (Kalypsys, San Diego, CA) containing one RX-130 and two RX-90 anthropomorphic robotic arms (Staubli, Duncan, SC). Library plates were screened starting from the lowest and proceeding to the highest concentration, and a "double-dipping" step of the highest concentration was required to access higher concentrations of compounds. Vehicle-only plates, with DMSO being pin-transferred to the entire column 5-48 compound area, were inserted uniformly at the beginning and the end of each library in order to monitor for and record any shifts in the background, which can be affected by reagent dispensers or loss in enzyme activity overtime. […]
# Potency means the concentration at half of the fitted maximal effect.
row,SMILES,Potency
1,Cc1nc(CN2CCN(C(=O)CCc3nnc(Cc4c[nH]c5ccccc45)o3)CC2)cs1,39.8 µM (active)
2,COc1ccc2c(c1OC)C(=O)OC2Nc1nc(-c2ccccc2)cs1 (configuration not stated),3.16 µM (active)
3,CCOc1ccc(C(=O)N2CCN(CCc3ccccn3)CC2)cc1,inactive
4,Cc1ccccc1CN1C(=O)c2ccccc2Sc2ccc(C(=O)NCCCN3CCOCC3)cc21,inactive
5,O=C(NCC#CCSc1nnc(-c2cccc3ccccc23)o1)c1cccs1,22.4 µM (active)
6,NC(=O)CSc1c[nH]c2ccccc12,inactive
7,COc1cccc(OCCn2c(-c3ccc(Br)cc3)nc3ccccc3c2=O)c1,inactive
8,Cc1nc2ccn(Cc3cccnc3)c(=O)c2cc1C(=O)N1CCN(c2ccccc2F)CC1,inactive
9,CCCc1[nH]nc2c1C(c1ccc(Br)s1)C(C#N)=C(N)O2 (configuration not stated),inactive
10,O=C(O)c1ccc(S(=O)(=O)N2CCC(Cc3ccccc3)CC2)cc1,inactive
11,C/C(=N\N1CCN(Cc2ccc(C)cc2)CC1)c1ccco1,inactive
12,CC(C)CNC(=O)CC(c1ccccc1)c1c(O)ccc2ccccc12 (configuration not stated),inactive
13,CCOC(=O)c1c(NC(=O)/C=C/c2ccco2)sc(C)c1C,35.5 µM (active)
14,O=C(OCC#CCSc1nnc(-c2ccncc2)o1)c1sc2ccccc2c1Cl,inactive
15,C=CCN(CC=C)CCOc1ccccc1[N+](=O)[O-],inactive
16,O=C(O)CCC(=O)N(Cc1ccccc1)Cc1ccccc1,inactive
17,O=C(CC(n1cncn1)C(Cl)(Cl)Cl)c1ccc([N+](=O)[O-])cc1 (configuration not stated),0.282 µM (active)
18,O=S(=O)(c1ccc(Cl)cc1)c1nc(-c2ccco2)oc1N1CCCCC1,14.1 µM (active)
19,CC(=O)c1ccc(NC(=O)c2nc(-c3ccc(C)cc3)n3c2CCCCC3)cc1,inactive
20,CCCCC(CC)CNC(=O)C(=O)C1C(=O)Nc2ccccc21 (configuration not stated),inactive
21,Cc1ccccc1C(=O)Nc1cc(C)c(O)c(-c2nc3ccccc3o2)c1,inactive
22,COc1ccc(OC)c(NC(=O)/C=C/c2ccc(C)o2)c1,50.1 µM (active)
23,Cc1oc(-c2ccccc2Cl)[n+]([O-])c1C,31.6 µM (active)
24,O=C(CSc1nnc(-c2ccccc2F)o1)Nc1cccc(C(F)(F)F)c1,inactive
25,CC1(C)Cc2ccccc2-c2[nH]c(=S)[nH]c(=O)c21,inactive

row,SMILES,Potency
1,Cc1nc2ccc(S(=O)(=O)N(CC(=O)Nc3ccc(F)cc3)Cc3ccccc3)cc2s1,inactive
2,CCOc1cnc(-c2c(-c3ccccc3Cl)noc2C)o1,inactive
3,COc1ccccc1NC(=O)CN1C(=O)c2ccccc2Sc2ccc(C(=O)N3CCCC3)cc21,inactive
4,O=C1CC(Sc2ncn[nH]2)C(=O)N1c1ccccc1 (configuration not stated),0.501 µM (active)
5,O=CN1CCN(C2CC(=O)N(c3ccc4c(c3)OCO4)C2=O)CC1 (configuration not stated),44.7 µM (active)
6,COC(=O)c1ccc(NC(=O)C(C)N2C(=O)c3ccccc3C2=O)cc1 (configuration not stated),inactive
7,Cc1ccc(NC(=O)c2cc(S(=O)(=O)NCCC3=CCCCC3)ccc2F)cc1C,inactive
8,CCCSc1ncc(Cl)c(C(=O)Nc2c(C(=O)Nc3ccccc3)oc3ccccc23)n1,inactive
9,Cc1n[nH]c(=O)c2c(NC(=O)COC(=O)c3ncc(Cl)c(Cl)c3Cl)oc(C)c12,15.8 µM (active)
10,COc1ccc(NC(=O)c2cc3cc(C)ccc3n2C)cc1,inactive
11,CC1(C)N=C(SCc2ccccc2Cl)c2ccccc2N1,inactive
12,COc1cc(C)cc(CN2CCC(Cc3ccccc3)CC2)c1O,inactive
13,O=C(CN1C(=O)COc2ccccc21)Nc1ccc(F)cc1,70.8 µM (active)
14,COc1cccc(Cn2c(CNS(=O)(=O)c3ccc(Cl)s3)nc3cccnc32)c1,inactive
15,CCOc1ccccc1-c1cc(C(=O)N2CCOCC2)c2ccccc2n1,inactive
16,Cc1nnc2n1N=C(c1ccccc1)CS2,39.8 µM (active)
17,O=C1[C@@H]2C(c3cccnc3)=NO[C@@H]2C(=O)N1c1ccc(Cl)cc1Cl,8.91 µM (active)
18,COc1ccc(OC)c(NC(=O)CN2CCCN(Cc3cc(C)ccc3C)S2(=O)=O)c1,inactive
19,CC(C)CN(CC(C)C)C(=O)CN1c2cccc3cccc(c23)S1(=O)=O,inactive
20,COc1ccc(NC(=O)c2ccc3oc(=O)c(S(=O)(=O)c4ccc(F)cc4)cc3c2)c(OC)c1,inactive
21,Cc1oc2c(c1C(=O)Nc1ccc(F)c(F)c1)C1=NCCN1C=N2,inactive
22,COc1ccc(S(=O)(=O)/N=C2\C=C(NS(=O)(=O)c3ccccc3)C(=O)c3ccccc32)cc1,35.5 µM (active)
23,CC(=O)N1CC(C)c2scc(C)[n+]2-c2ccccc21 (configuration not stated),1.58 µM (active)
24,CC(C)c1ccc(O)c(CN2CCN(c3ccccc3)CC2)c1,inactive
25,CCOCCCn1c(SCC(=O)Nc2ccc(CC)cc2)nc2ccccc2c1=O,inactive

row,SMILES,Potency
1,COc1ccc(-n2c(SCC(=O)Nc3ccc(Cl)c(C)c3)nc3n[nH]c(C)c3c2=N)cc1,inactive
2,CCC(C)NC(=O)Cn1c(=O)n(-c2ccc(Cl)cc2)c(=O)c2c3c(sc21)CCCC3 (configuration not stated),inactive
3,O=C(COc1ccc(Cl)cc1)N(Cc1ccco1)Cc1ccco1,inactive
4,COCCCN1C(=O)C(=O)/C(=C(/O)c2ccc(S(=O)(=O)N3CCOCC3)cc2)C1c1ccc(F)cc1 (configuration not stated),inactive
5,O=C(Nc1cc(C(F)(F)F)ccc1Cl)c1ccc2c(c1)CCN2S(=O)(=O)c1ccccc1,inactive
6,COc1ccc(-c2[nH]nc3c2C(c2ccncc2)C(C#N)=C(N)O3)cc1 (configuration not stated),inactive
7,Cc1c(Cl)cccc1NC(=O)CCS(=O)(=O)c1ccc2c(c1)oc(=O)n2C,inactive
8,Cc1ccc(S(=O)(=O)N(CC(=O)Nc2ccc(Cl)cc2Cl)c2ccccc2C)cc1,inactive
9,CCn1cc(C(=O)NCc2ccccc2)c(=O)c2cc(S(=O)(=O)N3CCCCC3)ccc21,inactive
10,Cc1ccc(CNC(=O)C(=O)c2cn(CC(=O)N3CCCC3)c3ccccc23)cc1,inactive
11,O=C(CCC(=O)N1CC2CCCN2c2ccccc21)NCc1ccccc1Cl (configuration not stated),inactive
12,Cc1ccc(/C=C/C(=O)Nc2cc(S(=O)(=O)N3CCCCCC3)ccc2OCC(F)(F)F)o1,inactive
13,CC(/C=C/C1(O)C(C)CC(=O)CC1(C)C)OC1OC(CO)C(O)C(O)C1O (configuration not stated),25.1 µM (active)
14,CCC(=O)N1N=C(c2ccc(OC)cc2)CC1c1cn(-c2ccccc2)nc1-c1cccs1 (configuration not stated),inactive
15,O=C(CN1C(=O)COc2ccc(S(=O)(=O)N3CCOCC3)cc21)N1CCN(c2cccc(Cl)c2)CC1,inactive
16,O=C(CCCOc1ccccc1)NCc1ccco1,inactive
17,COC(=O)c1scc(-c2ccc(C)cc2)c1S(=O)(=O)Nc1cc(Cl)c(OC)cc1OC,inactive
18,CCOc1ccccc1NC(=O)CN1CCN(S(=O)(=O)c2ccc(Br)cc2)CC1,inactive
19,CCOC(=O)c1c(C)[nH]c(CCC(=O)NCCCN2CCN(c3cc(C)ccc3C)CC2)c1C,inactive
20,CC1CCN(C(=O)Cn2c(=O)n(-c3ccc(Cl)cc3)c(=O)c3c4c(sc32)CCC4)CC1,inactive
21,CCOc1cccc2cc(-c3cn4c(n3)sc3cc(C)ccc34)c(=O)oc12,inactive
22,COc1ccc(S(=O)(=O)NCCSc2nnnn2-c2ccccc2)cc1,inactive
23,O=C(Cn1c(-c2cccs2)cc2ccccc21)NCCc1ccc(Cl)cc1,inactive
24,COc1ccc(C2CC(=O)N(Cc3ccccc3C)c3c2c(C)nn3-c2nc(C)cc(C)n2)c(OC)c1 (configuration not stated),inactive
25,COc1ccc(C)cc1NC(=O)CN1c2cccc3cccc(c23)S1(=O)=O,inactive

row,SMILES,Potency
1,NC(=O)C1CCN(C(=O)c2cccc(NC(=O)c3nsc4ccccc34)c2)CC1,inactive
2,Cc1cccc(NC(=O)COC(=O)CCc2ccccc2)c1C,inactive
3,COc1ccc(N(C)C(=O)C2CCN(S(=O)(=O)c3cc(Br)cc4c3N(C(C)=O)CC4)CC2)cc1,inactive
4,CC(C)NC(=O)C1CCC(Cn2c(=O)c3sccc3n(Cc3ccc(F)cc3)c2=O)CC1 (configuration not stated),inactive
5,O=C1NC(=O)N(Cc2ccco2)C(=O)/C1=C\c1ccc(-c2ccc(F)cc2)o1,11.2 µM (active)
6,Cc1cc(C)c2oc(C(=O)Nc3c(C(=O)Nc4ccccc4)oc4ccccc34)cc(=O)c2c1,inactive
7,COc1ccc2c(Cl)c(C(=O)NCc3ccco3)sc2c1,inactive
8,O=C(CSc1ccc(-c2ccco2)nn1)NCc1ccc2c(c1)OCO2,12.6 µM (active)
9,COc1ccccc1C(=O)NCCC(=O)NN1C(=O)NC2(CCCCC2)C1=O,inactive
10,O=C(CN1C(=O)CCn2nc(-c3ccccc3)cc21)NCc1ccccc1,inactive
11,Cc1nn(C)c2c1c(C(F)(F)F)cc(=O)n2C(C)C(=O)NCc1ccc(Cl)cc1 (configuration not stated),inactive
12,COc1ccc(/C=C/c2noc(-c3ccccc3O)n2)cc1OC,inactive
13,Cc1ccc(C2CC(c3cccc(C)c3)n3nc(N)nc3N2)cc1 (configuration not stated),inactive
14,COC(=O)c1ccc(-c2noc(CN(Cc3ccccn3)CC3CCCO3)n2)cc1 (configuration not stated),inactive
15,O=C(CSc1nnc(-c2ccco2)n1CC1CCCO1)c1ccccc1 (configuration not stated),25.1 µM (active)
16,O=C(c1ccc(Cl)cc1)n1nc(-c2cccnc2)nc1NCc1ccc(F)cc1,inactive
17,Cc1ccc(Cl)cc1NC(=O)CCS(=O)(=O)c1ccc(Br)s1,inactive
18,O=C(CSc1nccn1Cc1ccc(F)cc1)NCc1ccccc1,inactive
19,COc1cccc(-n2ccn(CC(=O)NCc3ccc(C)cc3)c(=O)c2=O)c1,inactive
20,Cc1ccc(SCC(=O)Nc2ccc3oc(-c4ccccc4C)nc3c2)cc1,inactive
21,Cc1cccc(-c2nc(CS(=O)CC(=O)NC(C)CCc3ccccc3)c(C)o2)c1 (configuration not stated),15.8 µM (active)
22,CCCOc1ccc(C(=O)Nc2ccc3oc(-c4cccc(Cl)c4Cl)nc3c2)cc1,inactive
